# Source: PubChem
# DT40 TDP1 CPT: growth inhibition of DT40 Tdp1-/-;hTDP1 cells with camptothecin (screen for TDP1 inhibitors); chicken DT40 Tdp1-/-;hTDP1 cells + 20 nM CPT, ATP luminescence, 48 h; 420,000 compounds, 12% hits; Potency, µM (titrated, usually from 46.2 µM), inactives show at the top dose activity change, negative = growth inhibition, usual class: inhibitors; further: nearly all actives have a fitted effect of over 55% in size
#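 Chicken DT40 Tdp1-/- cells complemented with human TDP1, 400 cells/well, exposed to compounds plus 20 nM camptothecin for at least 48 h at 37 C; viability read as ATP content by CellTiter-Glo luminescence.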
# VP16 counter: counter-screen for ROR gamma inhibitors: Gal4-VP16 reporter. 310,000 compounds, 3.5% hits. AID 2546. Drosophila S2 Gal4-VP16 UAS-luciferase, luminescence, 20 h. Potency, µM (top dose mostly 53.6 µM), for the others: at the highest dose activity, negative = inhibition, usual class: inhibitors;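 further: Gal4-VP16 expression switched on by copper sulfate through the metallothionein promoter; nearly all actives have a fitted effect of over 50% in size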
# RORgamma inh: ROR gamma (mouse) transcription inhibition | 310,000 compounds, 5.4% hits | Potency, µM (titrated, usually from 53.6 µM), for the others: top-dose activity change, negative = inhibition, actives largely listed as inhibitors | P51450 | Drosophila S2 Gal4-RORgamma UAS-luciferase reporter, 20 h | AID 2551; further: nearly all actives have a fitted effect of over 60% in size
# Target sequence (P51450 whole entry, looked up, the tested form may be a part): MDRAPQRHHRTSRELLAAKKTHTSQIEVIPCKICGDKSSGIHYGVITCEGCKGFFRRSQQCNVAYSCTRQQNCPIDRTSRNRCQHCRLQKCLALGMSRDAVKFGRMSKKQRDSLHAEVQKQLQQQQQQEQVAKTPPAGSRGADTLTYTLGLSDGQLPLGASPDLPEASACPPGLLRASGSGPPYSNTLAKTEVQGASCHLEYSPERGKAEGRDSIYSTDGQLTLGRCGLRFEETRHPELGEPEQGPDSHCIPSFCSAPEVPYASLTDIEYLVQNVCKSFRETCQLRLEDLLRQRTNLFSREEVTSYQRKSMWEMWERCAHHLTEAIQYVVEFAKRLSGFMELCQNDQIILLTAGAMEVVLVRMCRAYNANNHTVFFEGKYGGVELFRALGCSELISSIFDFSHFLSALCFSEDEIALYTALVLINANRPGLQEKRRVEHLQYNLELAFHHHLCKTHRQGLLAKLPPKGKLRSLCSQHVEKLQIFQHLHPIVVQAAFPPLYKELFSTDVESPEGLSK
#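 Read-out: Photinus luciferase luminescence; inhibitors lower reporter signal. Insect Schneider cells with Gal4-ROR gamma fusion under metallothionein promoter, UAS reporter; 700 uM final copper sulfate induction, 20 hr, ambient temperature.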
# TDP1 cell noCPT: qHTS for Inhibitors of human tyrosyl-DNA phosphodiesterase 1 (TDP1): qHTS in cells in absence of CPT. 420,000 compounds, 15% hits. DT40 Tdp1-/- hTDP1 cells, no CPT, ATP luminescence, 48 h. AID 686978, 2013. Potency, µM (top dose mostly 46.2 µM), for inactives: top-dose activity change, negative = growth inhibition, usual class: inhibitors; further: nearly all actives have a fitted effect of over 55% in size
#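 No-CPT arm: Tdp1-/-;hTDP1 DT40 cells (400/well) plus compounds, incubated ≥48 hr at 37 °C. Readout CellTiter-Glo luminescence.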
# 12-LOX inh: blocks human arachidonate 12S-lipoxygenase; AID 1671190; Potency, µM (top dose mostly 108 µM), inactives show at the highest dose activity change, negative = inhibition, hits mostly inhibitors; 580,000 compounds, 1.1% hits; purified 12hLO, xylenol orange hydroperoxide absorbance; P18054
#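 Purified human 12hLO at 150 nM in 25 mM Hepes, 0.01% Triton X-100, pH 7.0, preincubated 15 min at room temperature with compound. Reaction started with 40 uM arachidonic acid, 30 min at room temperature. Hydroperoxide measured by Fe-xylenol orange, 573/405 nm absorbance ratio.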
# ELG1 repair inh: inhibitors of ELG1-dependent DNA repair in HEK293T cells | HEK293T ELG1-luciferase reporter, luminescence, 16 h; DNA damage induced by 5-fluorouridine | 330,000 compounds, 2.3% hits | Potency, µM (top dose mostly 46.1 µM), without a hit: top-dose activity change, negative = inhibition, actives largely listed as inhibitors; further: nearly all actives have a fitted effect of over 55% in size
#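 Overnight (16 hr) co-exposure of 2,000 cells/well to 5-fluorouridine and compound at 37 °C preceded detection. Luciferase was quantified via ONE-Glo luminescence; loss of signal denotes inhibition.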
# Numbers without * were called inactive; ? = inconclusive; nt = no result given; ! = a repeat was not active; [ ] = dose if it differs, or a comment. Hits are enriched below; roughly 15% of the tested compounds scored in any of these assays. The call rests on the fitted dose curve; in most records, active means well fitted curve in the direction sought with a large enough effect; inconclusive means small, poorly fitted or top-dose-only effect, or another doubt; inactive means no such curve, though single readings can be large; an effect the other way counts as inactive or inconclusive. On the % scale 0 is the no-effect control and ±100 the full control effect; potency means the concentration at half of the fitted maximal effect.
SMILES,DT40 TDP1 CPT,VP16 counter,RORgamma inh,TDP1 cell noCPT,12-LOX inh,ELG1 repair inh
COc1ccc(CN(C)C(=O)NCc2ccc(S(=O)(=O)N3CCCCC3)cc2)cc1,nt,nt,nt,nt,3.9%,nt
Cc1ccc(S(=O)(=O)N2c3ccccc3OCC2c2ccccc2)cc1 (configuration not stated),29.1µM*,?,115.3%,16.4µM*,-12.9%,?
COc1ccc(Cn2c(C(=O)O)c(CNCc3ccc(OC)cc3OC)c3ccc(C)cc32)cc1,14.6µM*,nt,nt,9.2µM*,?,nt
CN(C)c1ccc(C2C=C(c3ccccc3)Nc3nnnn32)cc1 (configuration not stated),?,nt,nt,18.4µM*,-24.2%,nt
CCn1cnnc1CCNC(=O)CC1C(=O)NCCN1Cc1ccccc1 (configuration not stated),nt,nt,nt,nt,57.9%,nt
Cc1ccccc1S(=O)Cc1ccc(C(=O)NC2CCCCCC2)o1 (configuration not stated),18.4µM*,nt,nt,?,?,nt
CCC(C(=O)Nc1c(C)cccc1C)n1c(-c2ccc(-c3ccccc3)cc2)nc2ccccc21 (configuration not stated),14.6µM*,nt,nt,14.6µM*,0.1%,nt
CC(CCc1ccccc1)NC(=O)c1ccc(NC(=O)c2cccc(Br)c2)cc1 (configuration not stated),?,-10.4%,0.4%,?,-15.6%,-1.7%
Cc1nc2ccccc2n1CC(O)COc1ccc(Br)cc1 (configuration not stated),?,14.1µM*,?,18.4µM*,2.6%,?
S=C(Nc1ccccc1)N1CCOCCOCCN(C(=S)Nc2ccccc2)CCOCCOCC1,?,-23.8%,17.8µM*,?,140.4%,-19.2%
O=C(Nc1ccc(F)cc1F)c1cc(-c2ccco2)nc2ccccc12,?,-1.7%,19.1%,16.4µM*,10µM*!,-15.7%
CCOC(=O)c1cc(-c2ccc(/C=N\n3cnnc3)o2)ccc1Cl,-15.8%,nt,3.3%[0.365 µM],?,30.5%,?
Cc1ccc(C)c(NC(=O)c2cc(-c3ccccc3)nn2-c2ccccc2)c1,?,22.4µM*,15.3%,?,-16.0%,?
C=CCn1c(CC(C)(C)C)nc2ccccc21,0.2%,-5.5%,11.2µM*,3.1%,-2.8%,-1.9%
Cn1cc(CC(=O)N2CCCc3ncc(C(=O)NCc4cccs4)cc32)c2ccccc21,nt,nt,nt,nt,-15.1%,nt
COc1ccc(-c2ccc3c(c2)S(=O)(=O)c2cccc(C(=O)N4CCN(c5ccc(Cl)cn5)CC4)c2C3=O)cc1OC,-5.1%,nt,nt,?,-17.5%,?
Cc1ccccc1CNC(=O)Cn1cc2c(n1)-c1c(oc(C(=O)N3CCCC3)c1C)CC2,?,nt,nt,?,0.0%,nt
CCN(CC)C(=O)N1CCC2(CC1)C(OC)C(=O)N2c1cccc(F)c1 (configuration not stated),nt,nt,nt,nt,26.6%,nt
COc1ccc(-c2cc(C(=O)Oc3ccccc3)c3cc(C)ccc3n2)cc1,?,nt,nt,5.17µM*,-22.3%,nt
O=C(NC1CCCCCCC1)c1ccc(Br)o1,-13.4%,17.0%,25.3%,4.61µM*,?,?
COc1ccc(C(=O)NC2CCN(c3cc(-c4ccccc4)[nH]n3)CC2)c(C)c1,nt,nt,nt,nt,17.1%,nt
COc1ccccc1C1(CC#N)CCOC(C)(C)C1 (configuration not stated),nt,nt,nt,nt,-36.0%,nt
Nc1cccc2c1C(=O)N(CCOc1ccccc1F)C2=O,-1.9%,?,8.91µM*,?,?,?
COc1ccc(NC(=O)CSc2nc(-c3ccc(OC)cc3)[nH]c2-c2ccc(OC)cc2)cc1,?,nt,nt,?,-1.5%,nt
Cc1oc2c(c1C(=O)NCc1ccncc1)CN(Cc1cccc(F)c1)CC2,nt,nt,nt,nt,-4.5%,nt
SMILES,DT40 TDP1 CPT,VP16 counter,RORgamma inh,TDP1 cell noCPT,12-LOX inh,ELG1 repair inh
Cc1ccc(-c2noc(CSc3nnc(-c4ccncc4)n3-c3ccc(C)cc3)n2)cc1,20.6µM*,-2.2%,22.8%,16.4µM*,-0.2%,-26.1%
CCCCCSc1nc2c(c(=O)[nH]c(=O)n2C)n1Cc1ccccc1Cl,nt,nt,nt,nt,6.9%,nt
Cc1cccc(-n2ncc3c2CCCC3NC(=O)c2cccs2)c1C (configuration not stated),?,nt,nt,18.4µM*,-7.1%,nt
CN1CCN(C(=O)CCN2C(=O)/C(=C/c3ccc(F)cc3)SC2=S)CC1,?,-1.9%,-28.1%,18.4µM*,-16.6%,6.8%
Cn1nccc1-c1coc2c(C(=O)NCC3CCOCC3)cccc12,?,nt,nt,23.1µM*,-2.9%,nt
CC(=O)C(=Cc1cn(-c2ccccc2)nc1-c1ccccc1)C(C)=O,23.1µM*,-0.8%,-8.0%,?,-0.3%,15.2%
CCCN1Cc2cccc(C(=O)NC(CC(=O)OCC)c3ccc(C)cc3)c2C1=O (configuration not stated),1.6%,-13.8%,5.2%,-28.4%,-11.2%,-23.3%
CC(C)c1ccccc1NC(=O)COc1ccc(C(=O)NCCc2ccccc2)cc1,?,17.8µM*,?,?,-21.1%,-14.7%
Cc1[nH]c2ccccc2c1/C=N/NC(=S)NCc1ccccc1,?,?,11.2µM*,?,35.5µM*,-7.1%
O=C(Nc1ccc2c(c1)OCO2)C1CCc2sc(C(=O)N3CCCC3)cc2C1 (configuration not stated),nt,nt,nt,nt,-5.3%,nt
COc1ccc(C(=O)N[C@H]2CO[C@H]3[C@@H]2OC[C@H]3OCc2ccccc2)cc1,nt,nt,nt,nt,14.3%[176 µM],nt
CCSc1ccccc1C(=O)NC12CC3CC(CC(C3)C1)C2,nt,nt,nt,nt,9.5%,nt
CC1(C)CC(C#N)(N2CCOCC2)CCO1 (configuration not stated),2.91µM*,-13.6%,-28.5%,?,?,nt
COc1ccc(-c2cc(C(=O)Oc3ccc(C)cc3)c3cc(C)ccc3n2)cc1,-23.5%,nt,nt,-1.5%,?,nt
O=C1Nc2ccccc2O[C@H]2C[C@@H]1N(Cc1ccccc1)C2,nt,nt,nt,nt,3.0%[176 µM],nt
CCc1ccccc1N(C)C(=O)C1CCCN(c2ncnc3c2nc2n3CCCCC2)C1 (configuration not stated),18.4µM*,nt,nt,4.11µM*,-9.9%,nt
COCCNC(=O)[C@@H]1C[C@H](Oc2ccccc2)CN1C(=O)CCc1nc2ccccc2[nH]1,nt,nt,nt,nt,38.2%,nt
